# Screening results deposited in PubChem by National Center for Advancing Translational Sciences (NCATS).
# Hits are enriched below; roughly 10% of the tested compounds scored in any of these assays.
# JMJD2A Tudor inh – blocks the human JMJD2A Tudor domain | O75164 | AID 504339 | AlphaScreen JMJD2A-Tudor / H3K4me3 peptide binding | Potency, µM (titrated, usually from 114 µM), inactives show top-dose activity change, negative = inhibition, usual class: inhibitors | actives 4.4% (n = 390,000); further: on the % scale 0 is the no-effect control and ±100 the full control effect; nearly all actives have a fitted effect of over 50% in size
# BAZ2B block – inhibitors of human BAZ2B bromodomain; AlphaScreen BAZ2B-H3K14Ac peptide displacement; Potency, µM (doses to about 114 µM), without a hit: top-dose activity change, negative = inhibition, hits mostly inhibitors; actives 4.4% (n = 360,000); further: on the % scale 0 is the no-effect control and ±100 the full control effect; nearly all actives have a fitted effect of over 60% in size
#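 AlphaScreen displacement: compounds (up to 110uM) incubated 30 min at room temperature with a preformed 50 nM BAZ2B/50 nM biotinylated H3K14Ac peptide complex in PBS pH 7.4 with Tween-20. Donor and acceptor beads at 10 ug/mL final added, 20 min light-protected before reading.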
# L3MBTL1 inh – L3MBTL1 (human) inhibition | AlphaScreen L3MBTL1–H3K9me1 peptide binding | AID 485360 | Potency, µM (top dose mostly 57.1 µM), for inactives: at the top dose activity, negative = inhibition, hits mostly inhibitors | actives 0.66% (n = 230,000); further: on the % scale 0 is the no-effect control and ±100 the full control effect; nearly all actives have a fitted effect of over 60% in size
#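 AlphaScreen proximity signal between nickel-chelate acceptor and streptavidin donor beads (final 10 ug/mL) reports binding of 50 nM L3MBTL1 to 75 nM biotin-H3 K9me1 peptide; complex incubated with compounds 30 min at room temperature; cefsulodin titration as control.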
# GLS inh – inhibitors of human glutaminase (GLS). GLS enzymatic activity, qHTS titration. Potency, µM (highest dose often 45.5 µM), without a hit: at the top dose activity change, negative = inhibition, usual class: inhibitors. actives 0.21% (n = 410,000). AID 624170. O94925; further: on the % scale 0 is the no-effect control and ±100 the full control effect
#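 Assay buffer: 45 mM KH2PO4 pH 8.2, 0.02% Tween-20. hKGA acts on L-glutamine (1 mM solution added); product glutamate is reported by an oxidase/peroxidase Amplex Red coupling, with fluorescence taken at baseline and 30 min.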
# G9a inh – G9a (human) methyltransferase inhibition; Potency, µM (series often up to 102 µM), without a hit: at the top dose activity, negative = inhibition, hits mostly inhibitors; AID 504332; G9a H3K9 monomethylation, AlphaScreen, 2 h; actives 8.8% (n = 350,000); further: on the % scale 0 is the no-effect control and ±100 the full control effect; nearly all actives have a fitted effect of over 75% in size
#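 AlphaScreen read-out: biotin-H3K9 peptide (500 nM) methylation by 20 nM enzyme with 20 uM SAM, 2 h at room temperature after 15 min compound preincubation; anti-monomethyl H3K9 antibody plus donor/acceptor beads, 10 min dark.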
# HP1b chromo inh – blocks HP1-beta chromodomain binding to methylated histone tails; actives 0.56% (n = 390,000); AID 540317; AlphaScreen HP1-beta / biotin-H3K9me3 peptide binding; Potency, µM (series often up to 114 µM), inactives show at the top dose activity change, negative = inhibition, usual class: inhibitors; P83916; further: nearly all actives have a fitted effect of over 70% in size
#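 HP1-beta protein (50 nM final) preincubated 30 min at room temperature with biotinylated H3(1-18)K9me3 peptide (50 nM) in PBS pH 7.4, 0.01% Tween-20, then compound added for 30 min. AlphaScreen streptavidin donor/nickel chelate acceptor beads (10 ug/mL final), 30 min dark, luminescence read.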
# * = called active by the depositor; ? = inconclusive; nt = not tested or not shown; [ ] = remark or other dose. The call rests on the fitted dose curve; in most records, active means well fitted curve in the direction sought with a large enough effect; inconclusive means small, poorly fitted or top-dose-only effect, or another doubt; inactive means no such curve, though single readings can be large; an effect the other way counts as inactive or inconclusive. Potency means the concentration at half of the fitted maximal effect.
SMILES,JMJD2A Tudor inh,BAZ2B block,L3MBTL1 inh,GLS inh,G9a inh,HP1b chromo inh
CCOc1ccccc1Nc1nc(-c2sc(C)nc2C)cs1,?,?,-19%,1%,?,6%
c1ccc2c(-c3[nH]ncc3CNCCCn3ncc4ccccc43)cccc2c1,20µM*,?,-15%,-4%,nt,-17%
CC1Cc2ccccc2N1C(=O)COC(=O)c1c2c(nc3ccccc13)CCCCC2 (stereo unspecified),-17%,-33%,-3%,-1%,2µM*,?
C/C=C/C=N/Nc1nc(C)cc(=O)[nH]1,1.6µM*,50µM*,10%,0%,3.5µM*,22%
CCCC(=O)Nc1cc(C)c(NC(=O)c2ccccn2)cn1,?,50µM*,0%,14%,7.9µM*,37%
O=C(NCCc1ccccc1)C(=O)NCC(c1cccnc1)N1CCN(c2ccccc2F)CC1 (stereo unspecified),-7%,-21%,nt,1%,-4%[59 µM],13%
O=C(Nn1c(Cc2cccs2)nc2ccccc2c1=O)c1cccs1,-16%,-6%,7%,5%,50µM*,22%
CCOC(=O)c1ccc(N2C(=O)CC(N3CCC(Nc4ccc(F)cc4)CC3)C2=O)cc1 (stereo unspecified),?,-31%,nt,-4%,10µM*,12%
CCc1ccc(NC(=O)C2CCN(c3nnc(-n4c(C)ccc4C)s3)CC2)cc1,-10%,-1%,nt,-13%,0%[59 µM],29%
Cc1ccc(-c2nc(S(=O)(=O)c3ccc(Cl)cc3)c(N3CCCCC3)o2)cc1,-34%,?,nt,-7%,2.8µM*,?
CCCCN(C)S(=O)(=O)c1cc(-c2cc(C)no2)ccc1C,64%,68%,nt,0%,30%[59 µM],110%
O=C(CSc1nnc(-c2ccccc2)n1-c1ccc(Cl)cc1)NC1CCS(=O)(=O)C1 (stereo unspecified),-11%,-1%,2%,8%,20%[59 µM],8%
O=C(O)c1cccnc1Nc1cccc(C(F)(F)F)c1,6%,79µM*,8%,5%,11%[59 µM],21%
CC(C)(C)c1ccc(-c2nc(NC(=O)CSc3ncnc4sc5c(c34)CCCC5)ns2)cc1,-11%,1%,nt,1%,-1%[59 µM],41%
C/C=C/c1ccc(OCCCCN(C)Cc2ccccc2)c(OC)c1,18µM*,50µM*,-12%,4%,?,?
C=CCOc1ccc(C=CC(=O)c2c(O)c(OC)c(OC)c(OC)c2OC)cc1,14µM*,nt,nt,13%,nt,50µM*
CCOc1ccc(NC(=O)CC2C(=O)N(c3ccc(C)cc3)C(=O)N2C2CCCCC2)cc1 (stereo unspecified),-23%,-9%,nt,11%,-22%[59 µM],21%
CC(=O)Nc1ccc(NC(=S)NC(=O)C2CCCC2)cc1,-18%,-21%,nt,12%,35%,34%
O=[N+]([O-])c1cc(-n2cccc2)ccc1N1CCOCC1,50µM*,35µM*,-24%,5%,?,71µM*
O=C1NN(c2ccc(Cl)c(Cl)c2)C(=O)/C1=C/c1ccc(-c2ccccc2C(=O)O)o1,?,40µM*,nt,13µM*,40µM*,?
Cc1ccc(CNC(=O)C(C(C)C)N2Cc3ccccc3C2=O)cc1 (stereo unspecified),-16%,2%,nt,-6%,5%[59 µM],22%
Cc1nnc(NCc2ccccc2)c2c1nnn2Cc1ccccc1Cl,-11%,-2%,nt,2%,-6%[59 µM],55%
Cc1ccc(/C=C/C(=O)N2CCN(Cc3ccccc3)CC2)o1,-24%,?,-9%,-6%,4µM*,-19%
COc1ccc(C(=O)Nc2cccc(/C=C(\CCC(=O)O)c3nc4ccccc4s3)c2)cc1,-29%[11.4 µM],79µM*,nt,8%,-3%[12.7 µM],32µM*
O=C(NNc1ncnc2ccccc12)c1cccc(Cl)c1,6%,79µM*,nt,3%,79µM*,37%
